Experimental data taken from article PMC11006913.

Target: CRX (Homo sapiens, UniProt O43186 26-111)
Test: PBM; 200 nM protein, PBS
Settings: dsDNA, one strand shown

Chain of CRX (O43186 26-111): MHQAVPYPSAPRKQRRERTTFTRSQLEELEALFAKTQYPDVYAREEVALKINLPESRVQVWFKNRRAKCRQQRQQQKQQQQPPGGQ

Row | Sequence | binding signal
1 | CTCTCTCC | 8.11 upbm affinity estimate (log intensity, higher = more binding, comparable within an allelic series)
2 | GCTATTTA | 10.3 upbm affinity estimate (log intensity, higher = more binding, comparable within an allelic series)
3 | GGGAGACA | 8.13 upbm affinity estimate (log intensity, higher = more binding, comparable within an allelic series)
4 | ACTGCAGT | 8.23 upbm affinity estimate (log intensity, higher = more binding, comparable within an allelic series)
5 | CCGTCGCG | 8.16 upbm affinity estimate (log intensity, higher = more binding, comparable within an allelic series)
6 | CACCAGTC | 8.16 upbm affinity estimate (log intensity, higher = more binding, comparable within an allelic series)
7 | CCGAACCG | 8.21 upbm affinity estimate (log intensity, higher = more binding, comparable within an allelic series)
8 | CACGGCGA | 8.27 upbm affinity estimate (log intensity, higher = more binding, comparable within an allelic series)
9 | CGGGACCC | 8.17 upbm affinity estimate (log intensity, higher = more binding, comparable within an allelic series)
10 | CAACCTGC | 8.42 upbm affinity estimate (log intensity, higher = more binding, comparable within an allelic series)
11 | CGCGGCAG | 8.09 upbm affinity estimate (log intensity, higher = more binding, comparable within an allelic series)
12 | AGATTATG | 12.7 upbm affinity estimate (log intensity, higher = more binding, comparable within an allelic series)
13 | CGCCCCTC | 8.34 upbm affinity estimate (log intensity, higher = more binding, comparable within an allelic series)
14 | GCCAATCC | 10.4 upbm affinity estimate (log intensity, higher = more binding, comparable within an allelic series)
15 | GAACGCCC | 8.05 upbm affinity estimate (log intensity, higher = more binding, comparable within an allelic series)
16 | GAAGTTCC | 8.51 upbm affinity estimate (log intensity, higher = more binding, comparable within an allelic series)
17 | CGAGTGCG | 8.19 upbm affinity estimate (log intensity, higher = more binding, comparable within an allelic series)
18 | ACTGGACC | 8.04 upbm affinity estimate (log intensity, higher = more binding, comparable within an allelic series)
19 | CAGGTGCG | 8.4 upbm affinity estimate (log intensity, higher = more binding, comparable within an allelic series)
20 | ATTAAGCC | 12.8 upbm affinity estimate (log intensity, higher = more binding, comparable within an allelic series)

Row | Sequence | binding signal
21 | GAACGTTC | 8.02 upbm affinity estimate (log intensity, higher = more binding, comparable within an allelic series)
22 | CTTGCTAC | 8.21 upbm affinity estimate (log intensity, higher = more binding, comparable within an allelic series)
23 | AATATTAC | 10.1 upbm affinity estimate (log intensity, higher = more binding, comparable within an allelic series)
24 | GCAGATCA | 10.3 upbm affinity estimate (log intensity, higher = more binding, comparable within an allelic series)
25 | ACGCCACG | 8.27 upbm affinity estimate (log intensity, higher = more binding, comparable within an allelic series)
26 | CCGGTCGA | 8.51 upbm affinity estimate (log intensity, higher = more binding, comparable within an allelic series)
27 | TAATCCAA | 13 upbm affinity estimate (log intensity, higher = more binding, comparable within an allelic series)
28 | ACGTCTCG | 8 upbm affinity estimate (log intensity, higher = more binding, comparable within an allelic series)
29 | ACCAGTCG | 8.53 upbm affinity estimate (log intensity, higher = more binding, comparable within an allelic series)
30 | AGATTATA | 12.9 upbm affinity estimate (log intensity, higher = more binding, comparable within an allelic series)
31 | AGAAGGAG | 8.23 upbm affinity estimate (log intensity, higher = more binding, comparable within an allelic series)
32 | CGGGTCAC | 7.89 upbm affinity estimate (log intensity, higher = more binding, comparable within an allelic series)
33 | CACTAATC | 12.8 upbm affinity estimate (log intensity, higher = more binding, comparable within an allelic series)
34 | ATTTAAGA | 11.1 upbm affinity estimate (log intensity, higher = more binding, comparable within an allelic series)
35 | GCGTGACC | 8.46 upbm affinity estimate (log intensity, higher = more binding, comparable within an allelic series)
36 | AATCTCCC | 10.7 upbm affinity estimate (log intensity, higher = more binding, comparable within an allelic series)
37 | ATAAAACC | 10.7 upbm affinity estimate (log intensity, higher = more binding, comparable within an allelic series)
38 | AATAATCT | 12.7 upbm affinity estimate (log intensity, higher = more binding, comparable within an allelic series)
39 | AATCCAAC | 10.9 upbm affinity estimate (log intensity, higher = more binding, comparable within an allelic series)
40 | CGACGGAC | 8.32 upbm affinity estimate (log intensity, higher = more binding, comparable within an allelic series)
